Test results reported in the supplement of paper PMC10849652.
The full data set covers some 7,900 targets. This sample favours those with a hit. About 0.6% of all pairs of compound and target were hits. Values without a mark were called inactive.

Legend:
Assay in all cases: log2 fold change, soluble protein after heating vs DMSO (PISA); higher = thermal stabilisation; K562 cells, 10 uM, 30 min; active = over 0.2 and 3.5 SD of the protein, either way, in both replicates (recomputed)
[1] = compound: CC1=C(C=C(C=C1)NC(=O)C2=CC(=CC=C2)C(C)(C)C#N)NC3=CC4=C(C=C3)N=CN(C4=O)C
Summary of the method: (§1)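 Soluble protein was defined as the supernatant after 21,000xg for 90 min. It came from K562 cells at 2×10^6 cells/mL given 10 μM compound for 30 min, heated in aliquots for 3 min across 48°C-58°C, pooled, and extracted in PBS with 0.5% NP-40 at 4°C, and was quantified by TMTpro 16plex LC-MS/MS with equalised channel sums. Thermal stability against control samples, from duplicates, is reported as log2 fold change.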

[2] = compound: CC1=C(C=C(C=C1)NC(=O)C2=CC(=CC=C2)N(C)C)NC(=O)C3=CC=C(C=C3)O
Summary of the method: as §1

[3] = compound: CC1=CC=C(C=C1)SC2=C3C=C(SC3=CN=C2)C(=O)N
Summary of the method: as §1

[4] = compound: CC1=NC(=CC=C1)C2=C(N=C(N2)C(C)(C)C)C3=CC4=NC=CN=C4C=C3
Summary of the method: as §1

Nexturastat A = compound: CCCCN(Cc1ccc(C(=O)NO)cc1)C(=O)Nc1ccccc1 [Nexturastat A]
Summary of the method: as §1

vemurafenib = compound: CCCS(=O)(=O)Nc1ccc(F)c(C(=O)c2c[nH]c3ncc(-c4ccc(Cl)cc4)cc23)c1F [vemurafenib]
Summary of the method: as §1

[5] = compound: CCCS(=O)(=O)Nc1ccc(F)c(C(=O)c2c[nH]c3ncc(Cl)cc23)c1F
Summary of the method: as §1

[6] = compound: CCCc1cc(C)[nH]c(=O)c1CNC(=O)c1cc(-c2ccnc(N3CCN(C)CC3)c2)cc2c1cnn2C(C)C
Summary of the method: as §1

givinostat = compound: CCN(CC)Cc1ccc2cc(COC(=O)Nc3ccc(C(=O)NO)cc3)ccc2c1 [givinostat]
Summary of the method: as §1

barasertib = compound: CCN(CCCOc1ccc2c(Nc3cc(CC(=O)Nc4cccc(F)c4)[nH]n3)ncnc2c1)CCOP(=O)(O)O [barasertib]
Summary of the method: as §1

[7] = compound: CC[C@@H]1C(=O)N(C)c2cnc(Nc3ccc(C(=O)NC4CCN(C)CC4)cc3OC)nc2N1C1CCCC1
Summary of the method: as §1

volasertib = compound: CC[C@@H]1C(=O)N(C)c2cnc(Nc3ccc(C(=O)N[C@H]4CC[C@H](N5CCN(CC6CC6)CC5)CC4)cc3OC)nc2N1C(C)C [volasertib]
Summary of the method: as §1

[8] = compound: CC[C@H](C)N1C=C(C2=C(C=C(C=C21)C3=CN=C(C=C3)N4CCNCC4)C(=O)NCC5=C(C=C(NC5=O)C)C)C
Summary of the method: as §1

epoxomicin = compound: CC[C@H](C)[C@@H](C(=O)N[C@@H]([C@@H](C)O)C(=O)N[C@@H](CC(C)C)C(=O)[C@]1(CO1)C)NC(=O)[C@H]([C@@H](C)CC)N(C)C(=O)C [epoxomicin]
Summary of the method: as §1

[9] = compound: CCn1c(C(=O)N(C2CC2)C2CC2)cc2c3c(ncn3C)c(Nc3cc(C)n(C)n3)nc21
Summary of the method: as §1

[10] = compound: CCn1cc(-c2ccnc3[nH]c(-c4cccc(CN(C)C)c4)cc23)c(-c2ccc(NC(=O)N(C)C)cc2)n1
Summary of the method: as §1

[11] = compound: CN(C)CC(=O)Nc1ccc2[nH]c(=O)c3ccccc3c2c1
Summary of the method: as §1

rosiglitazone = compound: CN(CCOC1=CC=C(C=C1)C[C@H]2C(=O)NC(=O)S2)C3=CC=CC=N3 (racemic) [rosiglitazone]
Summary of the method: as §1

[12] = compound: CN1C2=C(C3=C1C(=O)N(N=C3)CC4=CC(=CC=C4)N)SC(=C2)S(=O)C
Summary of the method: as §1

[13] = compound: CN1CCC(CNc2ccc3ncc(-c4cccc(OC(F)(F)F)c4)n3n2)CC1
Summary of the method: as §1

UniProt Q92947, sequence (Q92947 whole entry, looked up): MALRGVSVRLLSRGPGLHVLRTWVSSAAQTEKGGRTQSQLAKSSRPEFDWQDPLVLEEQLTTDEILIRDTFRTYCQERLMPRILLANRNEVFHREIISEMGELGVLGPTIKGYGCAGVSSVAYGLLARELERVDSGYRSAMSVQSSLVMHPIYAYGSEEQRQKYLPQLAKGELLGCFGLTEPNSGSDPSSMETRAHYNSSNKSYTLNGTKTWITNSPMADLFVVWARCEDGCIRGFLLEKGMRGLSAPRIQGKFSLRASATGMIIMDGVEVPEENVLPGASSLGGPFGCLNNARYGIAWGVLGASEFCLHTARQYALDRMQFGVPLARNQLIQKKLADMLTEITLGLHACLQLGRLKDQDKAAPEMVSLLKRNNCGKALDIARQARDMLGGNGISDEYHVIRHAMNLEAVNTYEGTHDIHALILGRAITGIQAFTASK
UniProt Q4ZG55, sequence (Q4ZG55 whole entry, looked up): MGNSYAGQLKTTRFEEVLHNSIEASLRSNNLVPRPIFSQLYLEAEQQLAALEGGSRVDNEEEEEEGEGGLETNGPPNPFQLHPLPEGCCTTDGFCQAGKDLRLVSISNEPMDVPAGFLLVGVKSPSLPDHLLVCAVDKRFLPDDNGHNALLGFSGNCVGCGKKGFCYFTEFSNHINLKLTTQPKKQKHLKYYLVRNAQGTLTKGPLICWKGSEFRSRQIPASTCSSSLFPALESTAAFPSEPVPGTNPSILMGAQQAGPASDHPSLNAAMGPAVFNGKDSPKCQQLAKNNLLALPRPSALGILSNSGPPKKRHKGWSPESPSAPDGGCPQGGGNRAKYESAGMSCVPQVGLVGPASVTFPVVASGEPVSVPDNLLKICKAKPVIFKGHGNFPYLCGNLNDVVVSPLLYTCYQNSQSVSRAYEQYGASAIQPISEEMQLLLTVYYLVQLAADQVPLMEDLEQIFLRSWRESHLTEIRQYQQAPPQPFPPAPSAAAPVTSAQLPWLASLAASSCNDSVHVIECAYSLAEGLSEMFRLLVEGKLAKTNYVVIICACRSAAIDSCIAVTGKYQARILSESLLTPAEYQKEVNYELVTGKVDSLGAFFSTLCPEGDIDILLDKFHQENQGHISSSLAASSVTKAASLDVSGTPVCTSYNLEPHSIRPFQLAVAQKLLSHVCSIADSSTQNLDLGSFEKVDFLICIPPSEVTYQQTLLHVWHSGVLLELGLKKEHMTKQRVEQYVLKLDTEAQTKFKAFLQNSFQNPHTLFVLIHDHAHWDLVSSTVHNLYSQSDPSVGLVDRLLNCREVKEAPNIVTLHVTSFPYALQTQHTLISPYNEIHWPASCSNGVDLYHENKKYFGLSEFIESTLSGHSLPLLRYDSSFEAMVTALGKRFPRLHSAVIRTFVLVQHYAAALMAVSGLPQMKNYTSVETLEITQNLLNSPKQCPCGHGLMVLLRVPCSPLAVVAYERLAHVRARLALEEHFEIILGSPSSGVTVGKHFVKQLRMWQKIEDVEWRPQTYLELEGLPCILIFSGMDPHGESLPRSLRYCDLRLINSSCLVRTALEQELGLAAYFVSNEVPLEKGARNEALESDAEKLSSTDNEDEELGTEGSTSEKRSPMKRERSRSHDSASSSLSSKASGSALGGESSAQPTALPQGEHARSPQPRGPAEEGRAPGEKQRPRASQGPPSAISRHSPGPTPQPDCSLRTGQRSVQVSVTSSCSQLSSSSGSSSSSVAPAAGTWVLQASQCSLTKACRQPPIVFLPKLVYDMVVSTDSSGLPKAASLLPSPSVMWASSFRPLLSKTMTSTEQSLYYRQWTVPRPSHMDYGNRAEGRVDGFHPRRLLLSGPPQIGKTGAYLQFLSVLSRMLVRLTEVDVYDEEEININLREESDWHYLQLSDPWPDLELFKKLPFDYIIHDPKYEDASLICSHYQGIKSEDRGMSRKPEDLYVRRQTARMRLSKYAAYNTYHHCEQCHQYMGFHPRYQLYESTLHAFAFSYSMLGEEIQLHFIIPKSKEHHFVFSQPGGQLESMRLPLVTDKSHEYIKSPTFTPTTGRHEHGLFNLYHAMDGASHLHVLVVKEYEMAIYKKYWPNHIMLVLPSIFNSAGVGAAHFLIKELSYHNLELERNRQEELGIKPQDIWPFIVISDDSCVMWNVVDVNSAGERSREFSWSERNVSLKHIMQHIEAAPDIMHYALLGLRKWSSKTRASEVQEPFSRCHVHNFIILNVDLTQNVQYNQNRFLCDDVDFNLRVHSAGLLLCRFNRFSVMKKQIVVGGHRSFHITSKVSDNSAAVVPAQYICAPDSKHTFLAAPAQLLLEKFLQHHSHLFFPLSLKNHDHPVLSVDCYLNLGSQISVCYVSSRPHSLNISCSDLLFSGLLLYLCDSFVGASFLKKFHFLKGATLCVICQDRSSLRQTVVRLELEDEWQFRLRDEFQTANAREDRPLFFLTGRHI
UniProt Q9UK97, sequence (Q9UK97 whole entry, looked up): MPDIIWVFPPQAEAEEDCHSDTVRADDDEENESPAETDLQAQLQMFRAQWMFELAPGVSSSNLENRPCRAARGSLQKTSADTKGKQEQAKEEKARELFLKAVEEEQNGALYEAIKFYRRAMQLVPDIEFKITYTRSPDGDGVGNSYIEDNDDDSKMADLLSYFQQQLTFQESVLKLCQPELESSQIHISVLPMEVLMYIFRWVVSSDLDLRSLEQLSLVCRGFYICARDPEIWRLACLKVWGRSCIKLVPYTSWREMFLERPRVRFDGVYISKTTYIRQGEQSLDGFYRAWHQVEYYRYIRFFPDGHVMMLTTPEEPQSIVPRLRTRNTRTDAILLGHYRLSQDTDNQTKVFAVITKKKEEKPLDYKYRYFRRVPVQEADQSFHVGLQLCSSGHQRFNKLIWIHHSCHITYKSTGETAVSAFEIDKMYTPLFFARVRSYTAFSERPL
UniProt O43824, sequence (O43824 whole entry, looked up): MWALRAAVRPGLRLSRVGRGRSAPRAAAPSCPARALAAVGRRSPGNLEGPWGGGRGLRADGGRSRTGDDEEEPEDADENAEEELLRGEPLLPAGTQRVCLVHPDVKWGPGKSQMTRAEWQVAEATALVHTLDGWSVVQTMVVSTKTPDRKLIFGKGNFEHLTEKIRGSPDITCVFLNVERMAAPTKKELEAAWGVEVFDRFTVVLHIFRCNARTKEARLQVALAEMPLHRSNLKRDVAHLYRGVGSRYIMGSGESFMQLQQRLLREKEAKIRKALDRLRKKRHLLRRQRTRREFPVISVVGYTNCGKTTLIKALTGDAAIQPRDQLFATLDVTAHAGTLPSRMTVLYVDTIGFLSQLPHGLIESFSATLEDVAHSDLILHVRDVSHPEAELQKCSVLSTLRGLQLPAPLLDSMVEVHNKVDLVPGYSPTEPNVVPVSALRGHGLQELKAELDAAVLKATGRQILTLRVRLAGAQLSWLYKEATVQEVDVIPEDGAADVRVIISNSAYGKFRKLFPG
UniProt P30711, sequence (P30711 whole entry, looked up): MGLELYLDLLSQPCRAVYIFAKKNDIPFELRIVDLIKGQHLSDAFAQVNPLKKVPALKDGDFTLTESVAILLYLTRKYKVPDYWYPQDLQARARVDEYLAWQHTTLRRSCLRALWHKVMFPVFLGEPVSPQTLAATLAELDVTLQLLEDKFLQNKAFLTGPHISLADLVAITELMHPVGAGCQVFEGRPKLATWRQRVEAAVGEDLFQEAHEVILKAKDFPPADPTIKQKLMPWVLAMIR
UniProt P01344, sequence (P01344 whole entry, looked up): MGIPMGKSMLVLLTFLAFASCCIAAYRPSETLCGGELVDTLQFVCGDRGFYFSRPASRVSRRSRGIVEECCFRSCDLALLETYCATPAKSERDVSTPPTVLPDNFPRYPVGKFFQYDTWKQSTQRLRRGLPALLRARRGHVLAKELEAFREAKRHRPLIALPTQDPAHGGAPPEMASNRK
UniProt Q14687, sequence (Q14687 whole entry, looked up): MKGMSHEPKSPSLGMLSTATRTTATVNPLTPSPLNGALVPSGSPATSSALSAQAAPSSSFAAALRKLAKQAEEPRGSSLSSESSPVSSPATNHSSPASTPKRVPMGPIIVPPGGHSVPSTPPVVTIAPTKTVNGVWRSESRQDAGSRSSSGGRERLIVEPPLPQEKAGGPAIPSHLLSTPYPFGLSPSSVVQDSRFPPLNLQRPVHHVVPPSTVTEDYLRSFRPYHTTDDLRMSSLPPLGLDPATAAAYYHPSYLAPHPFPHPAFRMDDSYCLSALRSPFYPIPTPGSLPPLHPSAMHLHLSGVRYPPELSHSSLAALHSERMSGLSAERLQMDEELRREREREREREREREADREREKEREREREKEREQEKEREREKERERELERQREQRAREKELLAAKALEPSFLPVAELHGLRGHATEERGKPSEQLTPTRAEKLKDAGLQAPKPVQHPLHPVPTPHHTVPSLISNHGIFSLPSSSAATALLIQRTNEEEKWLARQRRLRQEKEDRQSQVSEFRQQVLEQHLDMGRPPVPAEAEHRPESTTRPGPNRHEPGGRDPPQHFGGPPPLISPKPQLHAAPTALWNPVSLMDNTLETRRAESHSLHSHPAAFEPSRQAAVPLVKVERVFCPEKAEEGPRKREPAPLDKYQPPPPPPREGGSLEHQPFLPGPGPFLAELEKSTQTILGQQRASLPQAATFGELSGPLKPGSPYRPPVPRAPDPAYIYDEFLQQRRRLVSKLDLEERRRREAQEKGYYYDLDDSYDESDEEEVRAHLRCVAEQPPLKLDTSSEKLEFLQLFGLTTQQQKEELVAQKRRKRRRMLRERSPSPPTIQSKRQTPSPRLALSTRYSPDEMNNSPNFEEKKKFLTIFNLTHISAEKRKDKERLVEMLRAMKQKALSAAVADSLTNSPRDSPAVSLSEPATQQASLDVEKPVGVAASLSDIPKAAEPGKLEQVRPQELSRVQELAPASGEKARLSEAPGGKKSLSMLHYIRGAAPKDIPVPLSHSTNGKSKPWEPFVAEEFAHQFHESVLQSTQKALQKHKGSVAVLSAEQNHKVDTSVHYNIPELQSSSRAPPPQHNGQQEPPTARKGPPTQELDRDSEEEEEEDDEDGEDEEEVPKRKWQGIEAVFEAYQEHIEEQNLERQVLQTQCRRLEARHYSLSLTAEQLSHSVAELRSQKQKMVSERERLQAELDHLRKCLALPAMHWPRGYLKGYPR

| Target | log2 fold change [1] | log2 fold change [2] | log2 fold change [3] | log2 fold change [4] | log2 fold change (Nexturastat A) | log2 fold change (vemurafenib) | log2 fold change [5] | log2 fold change [6] | log2 fold change (givinostat) | log2 fold change (barasertib) | log2 fold change [7] | log2 fold change (volasertib) | log2 fold change [8] | log2 fold change (epoxomicin) | log2 fold change [9] | log2 fold change [10] | log2 fold change [11] | log2 fold change (rosiglitazone) | log2 fold change [12] | log2 fold change [13] |
| --- | --- | --- | --- | --- | --- | --- | --- | --- | --- | --- | --- | --- | --- | --- | --- | --- | --- | --- | --- | --- |
| GCDH (UniProt Q92947) | -0.017 | -0.004 | 0.014 | 0.009 | -0.007 | 0 | 0.002 | 0.009 | 0.004 | 0.005 | -0.029 | 0.039 | -0.003 | 0.024 | -0.021 | -0.051 | 0.008 | 0.013 | -0.048 | 0.072 |
| H2AFX (UniProt P16104) | -0.088 | -0.006 | -0.231 | -0.073 | 0.754 | -0.232 | 0.329 | 0.1 | 0.328 | -0.11 | 0.002 | 0.214 | -0.096 | -0.237 | -0.01 | 0.279 | -0.213 | -0.101 | 0.501 | 0.082 |
| GLS (UniProt O94925) | -0.013 | -0.072 | -0.024 | 0.034 | -0.065 | 0.096 | 0.132 | 0.062 | 0.041 | 0.054 | -0.271 | -0.366 (active) | 0.142 | 0.151 | -0.026 | -0.051 | 0.103 | 0.085 | -0.085 | -0.241 |
| GNL3 (UniProt Q9BVP2) | 0.002 | – | – | – | 0.491 (active) | -0.12 | – | -0.307 | – | 0.079 | 0.018 | – | -0.197 | -0.06 | – | 0.118 | 0.002 | 0.046 | -0.103 | 0.081 |
| GTPBP6 (UniProt O43824) | 0.038 | 0.014 | – | -0.042 | -0.037 | 0.015 | – | 0.006 | -0.062 | -0.015 | -0.07 | – | -0.041 | 0.026 | 0.025 | -0.079 | 0.034 | 0.299 | -0.13 | -0.007 |
| GOLGA8R (UniProt I6L899) | – | -0.037 | 0.041 | -0.205 | – | 0.06 | -0.086 | – | 0.223 | 0.048 | -0.036 | -0.4 | – | – | -0.233 | -0.182 | 0.191 | 0.074 | -0.003 | -0.033 |
| IFNGR1 (UniProt P15260) | -0.246 | 0.048 | -0.056 | – | 0.743 (active) | -0.124 | -0.181 | -0.174 | 0.281 | 0.028 | 0.065 | 0.15 | -0.382 | 0.021 | -0.108 | 0.1 | -0.087 | -0.02 | 0.032 | 0.127 |
| GSTT1 (UniProt P30711) | – | -0.004 | 0.011 | 0.101 | -0.062 | 0.064 | -0.063 | 0.081 | 0.009 | -0.018 | 0.02 | -0.057 | -0.038 | 0.203 | -0.019 | 0.019 | -0.034 | -0.024 | -0.058 | -0.002 |
| HBZ, A0A494C057 | – | – | – | – | – | – | – | 0.051 | 0.109 | 0.013 | 0.203 | – | -0.079 | – | -0.008 | – | – | -0.188 | – | – |
| FCF1 (UniProt Q9Y324) | 0.017 | -0.011 | -0.114 | -0.187 | 0.271 | -0.139 | -0.167 | 0.324 | – | – | 0.095 | 0.108 | – | -0.003 | – | 0.134 | -0.041 | – | 0.107 | 0.219 |
| IGF2 isoform 3 (UniProt P01344) | – | – | – | 0.136 | – | 0.073 | – | – | -0.148 | – | – | – | – | – | -0.395 | – | -0.218 | – | 0.135 | – |
| FBXO9 (UniProt Q9UK97) | – | 0.009 | 0.064 | -0.025 | – | 0 | 0.061 | 0.052 | 0.111 | 0.117 | -0.17 | -0.545 (active) | 0.06 | – | 0.086 | 0.009 | 0.097 | 0.07 | 0.045 | 0.203 |
| HS1BP3 (UniProt Q53T59) | 0.023 | -0.045 | -0.109 | -0.046 | 0.052 | 0.132 | 0.021 | – | 0.111 | 0.047 | -0.038 | -0.343 (active) | 0.073 | 0.056 | -0.043 | – | 0.012 | 0.07 | -0.041 | – |
| HAUS4 (UniProt Q9H6D7) | -0.143 | 0.003 | 0.084 | – | -0.061 | -0.049 | 0.012 | -0.269 | 0.08 | -0.16 | -0.138 | -0.027 | 0.123 | -0.391 | -0.04 | 0.032 | -0.072 | 0.027 | 0.246 | 0.049 |
| GREB1 (UniProt Q4ZG55) | -0.003 | – | – | -0.338 | 0.755 (active) | 0.047 | – | – | 0.294 | – | – | – | – | -0.081 | -0.108 | – | -0.095 | – | – | – |
| GBA2 (UniProt Q9HCG7) | -0.079 | – | -0.043 | 0 | 0.051 | 0 | -0.032 | -0.076 | -0.02 | 0.008 | 0 | 0.308 (active) | -0.082 | -0.062 | -0.075 | – | 0.027 | -0.07 | -0.085 | – |
| HSPA8 (UniProt E9PN89) | -0.158 | – | -0.261 | -0.144 | -0.019 | -0.276 | -0.507 | -0.689 | 0.182 | 0.03 | 0.167 | 0.114 | -0.205 | -0.278 | -0.127 | 0.178 | -0.139 | 0.049 | – | -0.154 |
| GSE1 (UniProt Q14687) | – | 0.071 | – | – | – | -0.13 | – | – | – | 0.232 | – | – | -0.003 | – | – | – | -0.117 | 0.151 | -0.004 | – |
| HNRNPK isoform 3 (UniProt P61978) | -0.015 | 0.027 | – | 0.066 | 0.085 | -0.066 | – | -0.067 | 0.062 | -0.136 | 0.121 | – | -0.062 | -0.035 | 0.034 | 0.032 | 0.012 | -0.035 | -0.057 | 0.076 |
| GID4 (UniProt Q8IVV7) | 0.028 | 0.003 | -0.07 | – | 0.058 | -0.181 | -0.271 (active) | -0.035 | -0.03 | -0.1 | 0.082 | 0.037 | 0.044 | -0.019 | 0.08 | 0.116 | -0.21 | 0.003 | -0.093 | -0.006 |
